These results are taken from PubChem BioAssay (EPA / NIEHS).

Molecules are shown by their SMILES. Active and inactive are the calls of the source. How the source made its calls: active means hit-call score of the fitted dose curve at least 0.9, where 1 is the maximum; inactive means score below 0.9.

The test can be described thus: ATG_Oct_MLP_CIS: Attagene CIS-FACTORIAL HepG2 Assay for human Octamer-Binding Transcription Factor (Oct) (AID 2282993). The note with it: HepG2 Attagene cis-factorial Oct reporter, mRNA; actives raise or lower the signal. Here is the method: ATG_CIS is a cell-based, multiplexed-readout assay that uses HepG2, a human liver cell line, with measurements taken at 24 hours after chemical dosing in a 24-well plate.ATG_Oct_MLP_CIS is one of 52 assay component(s) measured or calculated from the ATG_CIS assay. It is designed to make measurements of mRNA induction, a form of inducible reporter, as detected with fluorescence intensity signals by Reverse transcription polymerase chain reaction (RT-PCR) and Capillary electrophoresis technology.Data from the assay component ATG_Oct_MLP_CIS was analyzed into 1 assay endpoint. This assay endpoint, ATG_Oct_MLP_CIS, was analyzed with bidirectional fitting relative to DMSO as the negative control and baseline of activity. Using a type of inducible reporter, measures of mRNA for gain or loss-of-signal activity can be used to understand the reporter gene at the transcription factor-level as they relate to the gene POU2F1. Furthermore, this assay endpoint can be referred to as a primary readout, because this assay has produced multiple assay endpoints where this one serves a reporter gene function. To generalize the intended target to other relatable targets, this assay endpoint is annotated to the dna binding intended target family, where the subfamily is POU domain protein.
Human liver HepG2 cells are transiently transfected with multiple reporter transcription units (MRTUs) in 6-well plates using FuGene 6 reagent (Roche; 3 ml FuGene/1 mg DNA). The MRTU constructs are regulated by a cis-regulating element (promoter). […] A major difference between the CIS and TRANS system is that in CIS activities of endogenous TFs are measured, whereas the TRANS assay evaluates changes in activities of exogenous, chimeric NR-Gal4 proteins. […] At the end of 24 hour incubation, total RNA was isolated using TriZol reagent (Invitrogen). The isolated RNA is then reverse-transcribed using oligo(dT) primer and Mo-MLV reverse transcriptase (Invitrogen) with DNAse I (Ambion) treatment for 30 min. The one-tenth of the produced cDNA was amplified by PCR using Taq DNA polymerase (Invitrogen) and two reporter sequence-specific primers. The PCR products were fluorescently labeled by primer extension with 6-arboxyfluorescein (6-FAM) 5'-labeled reporter sequence-specific primer (2 min at 95 C, 20 s at 68 C and 10 min at 72 C) and these products were digested with 5U of HpaI (New England Biolabs) for 2h at 37 C. The fragments were purified using Qiaquick PCR columns (Qiagen), analyzed on an ABI 3130xL genetic analyzer (Applied Biosystems) with peak positions identified by using a set of X-rhodamine (ROX)-labeled MapMarker1000 molecular weight standards (BioVentures). The raw capillary electrophoresis data was processed using Attagraph software (Attagene).
Regarding `O=C1Nc2ccccc2C1(c1ccc(O)cc1)c1ccc(O)cc1`, the AC50 was 22.4 µM (active).

With `O=Nc1ccc(O)cc1`, the outcome was inactive.

Turning to `OC1OCCOC1O` (stereo not given), the result was inactive.

Consider `CCC(=O)Oc1ccc(/C(CC)=C(\CC)c2ccc(OC(=O)CC)cc2)cc1`, for which the call was inactive.

As to `Cc1ccc(N/N=c2\c(=O)cc/c(=N/Nc3ccc(S(=O)(=O)O)cc3)c2=O)c(C)c1`, the result was inactive.

As for `O=C1C=CC(=O)O1`, the molecule was called inactive.

`O=C1CCC(=O)N1Cl`: the molecule was called inactive.

Turning to `CC(=O)c1ccc[nH]1`, the call was inactive.

With `CC(C)CCCC(C)CC=O` (stereo not given), the molecule was classed as inactive.

Turning to `CC(C)C1=CC2=CC[C@@H]3[C@](C)(CCC[C@@]3(C)C(=O)O)[C@H]2CC1`, the call was inactive.

Turning to `CC(C)c1ccc2cc(C(C)C)ccc2c1`, the result was inactive.

Turning to `O=C(c1ccccc1)c1ccc(O)c(O)c1O`, the result was inactive.

Consider `O=Cc1ccc(CO)o1`, for which the call was inactive.

As to `CCCCCCCCCCCCCCCC[n+]1ccccc1`, the result was inactive.

As to `NC(=O)NNC(N)=O`, the molecule was classed as inactive.

For the molecule `CCC(Cc1ccccc1)(C(=O)c1ccc(N2CCOCC2)cc1)N(C)C` (stereo not given), the molecule was classed as inactive.

Regarding `CCCCCCOc1cc(C)c(O)c(C)c1C`, the result was inactive.

With `CC(=O)OC1C2(C)CCC(C2)C1(C)C` (stereo not given), the molecule was called inactive.

Turning to `S=C(NC1CCCCC1)NC1CCCCC1`, the call was inactive.

With `CCCCCCCCCCCCCCCC(=O)OCC`, the outcome was inactive.

As to `CC1OC1C1CCC2(C)OC2C1` (stereo not given), the call was inactive.

In the case of `CCN(Cc1cccc(S(=O)(=O)O)c1)c1ccc(C(=C2C=CC(=[N+](CC)Cc3cccc(S(=O)(=O)[O-])c3)C=C2)c2ccccc2)cc1`, the call was inactive.

On to `CCOC(=O)NNc1nncc2ccccc12`, for which the result was inactive.

`COC(=O)c1sccc1S(N)(=O)=O`: the molecule was classed as inactive.

Regarding `CCCCCCCC/C=C\CCCCCCCC(=O)O`, the molecule was classed as inactive.

For the molecule `Cc1ccc(C2OC[C@@H]3OC(c4ccc(C)cc4)O[C@H]([C@H](O)CO)[C@@H]3O2)cc1` (stereo not given in full), the outcome was inactive.

On to `O=C1c2ccccc2C(=O)C1c1nc2ccccc2c(Br)c1O`, for which the molecule was called inactive.

In the case of `C[Si](C)(C)O[Si](O)(O)O`, the outcome was inactive.

`COC(=O)c1c(C)cc(O)c(C)c1O`: the molecule was classed as inactive.

Turning to `OCCNCc1ccccc1`, the result was inactive.

Take `CCOC(=O)c1ccccc1C(=C1C=C(Br)C(=O)C(Br)=C1)c1cc(Br)c(O)c(Br)c1`: the concentration at half-maximal activity (AC50) was 53.1 µM (active).

In the case of `CCCOCCOCCOCCO`, the molecule was classed as inactive.

With `C=CCOc1c(Br)cc(Br)cc1Br`, the molecule was called inactive.

Regarding `O=c1[nH]nc(-c2ccc([N+](=O)[O-])o2)o1`, the result was inactive.

For the molecule `Cn1c(=O)[nH]c2ncn(C)c2c1=O`, the molecule was classed as inactive.

With `CCCCNc1ccc(NCCCC)c2c1C(=O)c1ccccc1C2=O`, the outcome was inactive.

As for `CC(C)CCCCCOC(=O)CCS`, the molecule was called inactive.

For `CCCCCCCCc1ccc(Nc2ccc(CCCCCCCC)cc2)cc1`, the molecule was called inactive.

In the case of `O=C1CC2CC1C1CCCC21` (stereo not given), the molecule was called inactive.

With `CC(C)c1ccc2c(c1)CC[C@H]1[C@](C)(CN)CCC[C@]21C`, the AC50 is 5.89 µM (active).

The AC50 is the concentration giving half of the maximal activity seen.
